PubChem BioAssay AID1851 (National Center for Advancing Translational Sciences (NCATS), 2009)
Screen size: about 16,000 compounds; about 2,600 (16%) were called active. Another 20% or so got no clear call; they are omitted. A selection follows. Unmarked numbers belong to inactive results. The call rests on the fitted dose curve; in most records, active means well fitted curve in the direction sought with a large enough effect; inconclusive means small, poorly fitted or top-dose-only effect, or effect the other way; inactive means no such curve, though single readings can be large or run the other way.

Each molecule was assayed against Cytochrome P450 2D6 (Homo sapiens) (UniProt P10635) (assay: Cytochrome panel assay with activity outcomes). Conditions: recombinant CYP, pro-luciferin dealkylation, luminescence, p450-cyp2d6; series mostly up to 57.1 µM; activity, negative = inhibition: at the top concentration.
On the % scale 0 is the no-effect control and ±100 the full control effect.

Cytochrome P450 2D6 (Homo sapiens), sequence (P10635 whole entry, looked up): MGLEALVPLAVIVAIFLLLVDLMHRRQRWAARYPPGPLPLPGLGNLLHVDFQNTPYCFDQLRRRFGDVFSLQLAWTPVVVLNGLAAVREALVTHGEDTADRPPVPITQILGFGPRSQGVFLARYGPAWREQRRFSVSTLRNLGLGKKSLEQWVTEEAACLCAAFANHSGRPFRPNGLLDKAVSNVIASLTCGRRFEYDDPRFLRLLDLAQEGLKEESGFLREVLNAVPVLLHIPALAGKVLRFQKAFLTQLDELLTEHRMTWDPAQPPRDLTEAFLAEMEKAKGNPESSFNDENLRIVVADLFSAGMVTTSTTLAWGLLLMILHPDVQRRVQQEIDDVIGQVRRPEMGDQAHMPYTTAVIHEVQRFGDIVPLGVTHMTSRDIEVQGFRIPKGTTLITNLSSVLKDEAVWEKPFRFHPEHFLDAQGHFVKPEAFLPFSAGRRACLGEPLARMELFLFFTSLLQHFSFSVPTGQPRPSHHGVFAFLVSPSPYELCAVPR

Row | Structure (SMILES) | activity, negative = inhibition | AC50
1 | O=C(CNCCO)N1CCc2ccccc21 | -26.9% | –
2 | O=C(O)C1CCN(c2ncnc3ccc(-c4ccccc4C(F)(F)F)cc23)CC1 | -1.69% | –
3 | COC(=O)C1(C)C=C2C(=C(c3ccccc3)C(=O)C2C)CN1 (stereo unspecified) | -6.51% | –
4 | CCCC[C@@H]1C[C@H]1C(NC(=O)c1cccnc1)c1ccc(-c2ccccc2)cc1 (stereo partly specified) | -5.63% | –
5 | CC(=O)NN1C(=O)/C(=C\c2ccc(C)cc2)SC1=S | 4.14% | –
6 | Cc1cc(SCC(=O)c2ccccc2)nc(SCC(=O)c2ccccc2)n1 | 7.93% | –
7 | O=C(NCCCN1CCCC1=O)c1ccc(CNS(=O)(=O)c2ccc(F)cc2)cc1 | -13% | –
8 | Cc1ccc(C(=O)Nc2cc(Cl)ccc2OC(=O)c2ccc(C)cc2)cc1 | -21.9% | –
9 | O=C(Cc1cccc2ccccc12)N/N=C/c1ccc(Sc2nc3ccccc3s2)o1 | 0.203% | –
10 | Nc1nc(SCC(=O)O)[nH]c(=O)c1N | 11% [at 11.4 µM] | –
11 | COc1ccc(-n2c(-c3cnccn3)n[nH]c2=S)cc1 | -9.31% | –
12 | CC(C)CCn1c(Oc2ccccc2Cl)nc2c1c(=O)n(C)c(=O)n2C | -16.4% | –
13 | OCCNc1nc2ccccc2[nH]1 | 1.74% | –
14 | COc1cc(C)nc(N2CCCC(C(=O)Nc3cc(Cl)ccc3OC)C2)n1 (stereo unspecified) | -2.34% | –
15 | CC1(C)CCC(C)(C)c2cc(C(=O)Nc3ccc(C(=O)O)cc3)ccc21 | -18.8% | –
16 | O=C1CC(c2ccc3c(c2)OCO3)CN1 (stereo unspecified) | -9.95% | –
17 | Cc1ccc(CS(=O)(=O)CCC(=O)NCCCOC(C)C)cc1 | 10.1% | –
18 | CCOc1ccc(OCC)c(NC(=O)C2CCCN(S(=O)(=O)c3cccs3)C2)c1 (stereo unspecified) | -21.1% | –
19 | O=[N+]([O-])c1ccc2ncccc2c1CCc1c([N+](=O)[O-])ccc2ncccc12 | -19.7% [at 11.4 µM] | –
20 | CCOC(=O)N/N=C1/C[C@@H](O)[C@@H](O)[C@@H]2[C@@H]3C(=O)N(CC)C(=O)[C@H]3CC[C@H]12 | -3.76% [at 11.4 µM] | –
21 | CN(C)CC(CN(C)C)c1ccccn1 | 6.41% [at 11.4 µM] | –
22 | CCn1c(COc2ccccc2)nnc1SCC(=O)Nc1cc(OC)ccc1OC | -25.2% | –
23 | C[C@@]1(C(NC(=O)Cc2ccccc2)c2ccc(-c3ccccc3)cc2)C[C@H]1C1CCCCC1 (stereo partly specified) | 2.63% | –
24 | COc1cccc(-c2cc(NCc3ccccc3OC)ncn2)c1 | – | 15.8 µM (active)
25 | Cc1ccc(NC(=O)CCC(=O)c2ccc(F)cc2)cc1Cl | -10.9% | –
26 | CCCCSc1nc(C)cc(C)c1S(=O)(=O)c1ccccc1C | -21.8% | –

Row | Structure (SMILES) | activity, negative = inhibition | AC50
27 | COc1ccc(-c2nc3cnc(N4CCNCC4)nc3n(Cc3ccc(F)cc3)c2=O)cc1 | -0.475% | –
28 | CSc1nc(NC2CCCC2)c([N+](=O)[O-])c(NC2CCCC2)n1 | -4.38% | –
29 | O=S(=O)(Nc1ccc(Cc2ccncc2)cc1)c1ccc(Cl)c(Cl)c1 | – | 1 µM (active)
30 | O=C(c1cnccn1)N1CCC2(CC1)CN(c1ccncc1)C2 | -4.27% | –
31 | CN(C)CCN(Cc1ccc(Cl)cc1)c1ccccn1 | – | 0.02 µM (active)
32 | COc1ccccc1CNC(=O)C/C(C)=N/NC(=O)Cc1ccccc1 | 9.12% | –
33 | C/C(N)=C(/C#N)C(=O)CSc1nnc(COc2cc(C)ccc2C)o1 | 0.41% | –
34 | O=C(Nc1ccc2ccccc2c1)[C@H]1C[C@@H]1[C@H](NP(=O)(c1ccccc1)c1ccccc1)c1ccccc1 | 14% | –
35 | O=C(CC1CCCCC1)N1CCC(c2nc(-c3ccc(S(=O)(=O)N4CCCC4)cc3)no2)CC1 | -17% | –
36 | CC(C)NC(=O)N1CCC2(CC1)CCN(C(=O)c1ccco1)CC2 | 3.08% | –
37 | CC(=O)OC[C@@H]1O[C@H](C/C=N\O[C@@H](C)CN2CCCc3nc(C)c(C)cc32)C=C[C@@H]1OC(C)=O | – | 3.16 µM (active)
38 | Cc1ccc(/C(O)=C2/C(=O)C(=O)N(CCCn3ccnc3)C2c2ccccn2)cc1 (stereo unspecified) | -9.78% | –
39 | COCCn1c(=O)c(-c2ccc(OC)cc2)nc2cnc(N3CCOCC3)nc21 | 8.27% | –
40 | O=C(CSc1ncccn1)Nc1ccc(S(=O)(=O)N2CCCCC2)cc1 | 6.83% | –
41 | N#C/C(=C\c1ccc(Oc2ccc(C(F)(F)F)cc2[N+](=O)[O-])cc1)c1nc2ccccc2[nH]1 | -81.3% | –
42 | O=C1OC2CC3CC1CC(O)(C3)C2 (stereo unspecified) | 2.14% | –
43 | c1cncc(-c2nc(NCCN3CCOCC3)c3ccccc3n2)c1 | – | 10 µM (active)
44 | CCC(=O)NC(=S)N1CCN(c2ccc([N+](=O)[O-])cc2Cl)CC1 | -14.4% | –
45 | CN1CCN(c2ccc([N+](=O)[O-])cc2S(=O)(=O)N2CCOCC2)CC1 | -7.09% | –
46 | COc1cc([C@H](O)C(=O)O)ccc1O | 3.7% | –
47 | CO[C@@H]1/C=C\CC(=O)N[C@@H](C)C(=O)OC[C@@H](OC)[C@H](C)CCCC(=O)OC[C@H]1C | 17% [at 11.4 µM] | –
48 | COc1ccc(/C=N/NC(=O)CCCC(=O)NC2CCCCC2)cc1 | 16.3% | –
49 | CCOC(=O)C1CCCN(C/C=C/c2ccccc2[N+](=O)[O-])C1 (stereo unspecified) | – | 0.0708 µM (active)
50 | CC(C)(C)NC(=S)Nc1ccc(Nc2ccccc2)cc1 | – | 14.1 µM (active)
51 | O=C(CCN1C(=O)c2cccc3cccc(c23)C1=O)N1CCN(Cc2ccc3c(c2)OCO3)CC1 | – | 14.1 µM (active)
